# About 79,000 compounds went through this panel and 15% of them were active in at least one assay; those are over-represented in the sample as a whole. Values without a mark were called inactive. Activity calls are given as the source filed them. Cut-off read from the data, not from the text of the source: active = growth inhibition above about 70%; inactive = the rest.
# Tests used:
# [1] = NCI Yeast Anticancer Drug Screen. Data for the rad52 strain (AID 147);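 note: 0% = growth of vehicle-treated control cultures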; settings: S. cerevisiae rad52 mutant growth inhibition, stronger effect = higher value
# How it was run: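 Yeast strain carrying a DNA damage repair alteration was exposed to test compounds. Growth inhibition was measured relative to vehicle-treated controls.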
# [2] = NCI Yeast Anticancer Drug Screen. Data for the wt1 strain (AID 149);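 note: 0% = growth of vehicle-treated wt1 cultures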; settings: S. cerevisiae wt1 strain (SPY 50644) growth inhibition, stronger effect = higher value
# How it was run: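 Vehicle-normalised growth inhibition; strain wt1; compound exposure.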
# [3] = NCI Yeast Anticancer Drug Screen. Data for the rad50EPP+ strain (AID 151);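 note: 0% = growth of vehicle-treated control cultures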; settings: S. cerevisiae rad50 mutant strain, stronger effect = higher value
# How it was run: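 Yeast strain carrying rad50 alteration (rad50EPP+) exposed to compounds; growth inhibition measured relative to vehicle-treated controls.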
# [4] = NCI Yeast Anticancer Drug Screen. Data for the mgt1 strain (AID 153); settings: S. cerevisiae mgt1 mutant growth inhibition, stronger effect = higher value
# How it was run: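 Yeast mgt1 strain (DNA repair/cell-cycle alteration panel) exposed to compounds; growth inhibition measured relative to vehicle-treated controls.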
# [5] = NCI Yeast Anticancer Drug Screen. Data for the rad50 strain (AID 155);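 note: 0% = growth of vehicle-only cultures of the same strain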; settings: S. cerevisiae rad50 strain growth inhibition, stronger effect = higher value
# How it was run: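 A DNA repair-deficient yeast mutant serves as the test organism; compound-induced growth inhibition is calculated against vehicle-treated cells.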
# [6] = NCI Yeast Anticancer Drug Screen. Data for the mec2-1 strain (AID 157); settings: S. cerevisiae mec2-1 strain, stronger effect = higher value
# How it was run: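 mec2-1 yeast strain, carrying an alteration in DNA damage repair or cell cycle control, was exposed to compounds; growth inhibition was measured relative to vehicle-treated controls.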
# [7] = NCI Yeast Anticancer Drug Screen. Data for the rad14 strain (AID 159);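 note: 0% = growth of vehicle-treated control cultures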; settings: S. cerevisiae rad14 strain growth inhibition, stronger effect = higher value
# How it was run: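 Vehicle-treated cultures served as the baseline for growth inhibition of a DNA repair-mutant yeast strain exposed to each compound.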
# [8] = NCI Yeast Anticancer Drug Screen. Data for the sgs1 mgt1 strain (AID 161);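 note: 0% = growth of cultures given vehicle only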; settings: S. cerevisiae sgs1 mgt1 strain, stronger effect = higher value
# How it was run: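 Yeast cells carrying a defined DNA-repair defect were exposed to test compounds. Growth inhibition was measured relative to vehicle-treated controls.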
# [9] = NCI Yeast Anticancer Drug Screen. Data for the CLN2oe strain (AID 163);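 note: 0% = growth of vehicle-only control cultures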; settings: S. cerevisiae CLN2oe strain, stronger effect = higher value
# How it was run: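 Yeast cells carrying a defined cell-cycle control alteration were exposed to test compounds. Growth inhibition was scored against vehicle-treated control cultures.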
# [10] = NCI Yeast Anticancer Drug Screen. Data for the cln2 rad14 strain (AID 165);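 note: 0% = growth equal to vehicle treated cultures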; settings: S. cerevisiae cln2 rad14 strain, stronger effect = higher value
# How it was run: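 Yeast carrying cln2 and rad14 alterations (cell cycle control and DNA damage repair) were exposed to compounds. Growth inhibition was measured against vehicle-treated controls.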
# [11] = NCI Yeast Anticancer Drug Screen. Data for the bub3 strain (AID 167); settings: S. cerevisiae bub3 mutant strain, stronger effect = higher value
# How it was run: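 Inhibition values come from growth of compound-treated mutant yeast normalised to vehicle-treated controls.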
# [12] = NCI Yeast Anticancer Drug Screen. Data for the wt2 strain (AID 169);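 note: 0% = growth of vehicle-treated yeast cultures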; settings: S. cerevisiae wt2 strain growth inhibition, stronger effect = higher value
# How it was run: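 Yeast cells were exposed to test compounds, and growth inhibition was measured relative to vehicle-treated controls.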
# [13] = NCI Yeast Anticancer Drug Screen. Data for the mlh1 strain (AID 171);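 note: 0% = growth of vehicle-treated control cultures of the same strain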; settings: S. cerevisiae mlh1 strain growth inhibition, stronger effect = higher value
# How it was run: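 Yeast carrying a defined genetic alteration in DNA damage repair or cell cycle control were exposed to test compounds. Growth inhibition was measured relative to vehicle-treated controls.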
# [14] = NCI Yeast Anticancer Drug Screen. Data for the sgs1 strain (AID 173);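 note: 0% = growth of vehicle-only control cultures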; settings: S. cerevisiae sgs1 mutant, stronger effect = higher value
# How it was run: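 Yeast mutant strains carrying defined defects in DNA damage repair or cell cycle control were exposed to test compounds. Growth inhibition was scored against vehicle-treated controls.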
# [15] = NCI Yeast Anticancer Drug Screen. Data for the mlh1 rad18 strain (AID 175); settings: S. cerevisiae mlh1 rad18 strain growth inhibition, stronger effect = higher value
# How it was run: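 Growth inhibition of the yeast strain was measured after compound exposure and expressed relative to vehicle-treated controls. The strain carries defined defects in DNA damage repair.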
# [16] = NCI Yeast Anticancer Drug Screen. Data for the rad18 strain (AID 177); settings: S. cerevisiae rad18 mutant growth inhibition, stronger effect = higher value
# How it was run: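 Yeast carrying a defined DNA damage repair alteration were exposed to compounds. Growth inhibition was expressed relative to vehicle-treated controls.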
# [17] = at 5.0 µM (retest, dose inferred, filed as 0.5)
# [18] = at 50.0 µM (retest, dose inferred, filed as 5.0)
smiles,measurement,setting,value
O=C1C2C(C(=O)N1c1ccc(OCc3ccccc3)cc1)C1c3ccccc3C2C2CCCCN21 (stereo unspecified),growth inhibition,[1]; at 1.2 µM,-3%
same,growth inhibition,[1]; at 3.7 µM,1%
same,growth inhibition,[1]; at 11.0 µM,3%
same,growth inhibition,[1]; at 33.0 µM,12%
same,growth inhibition,[1]; at 100.0 µM,79% (active)
same,growth inhibition,[2]; at 1.2 µM,-6%
same,growth inhibition,[2]; at 3.7 µM,-7%
same,growth inhibition,[2]; at 11.0 µM,-10%
same,growth inhibition,[2]; at 33.0 µM,-10%
same,growth inhibition,[2]; at 100.0 µM,75% (active)
same,growth inhibition,[3]; at 1.2 µM,-1%
same,growth inhibition,[3]; at 3.7 µM,4%
same,growth inhibition,[3]; at 11.0 µM,0%
same,growth inhibition,[3]; at 33.0 µM,1%
same,growth inhibition,[3]; at 100.0 µM,6%
same,growth inhibition,[4]; at 1.2 µM,4%
same,growth inhibition,[4]; at 3.7 µM,4%
same,growth inhibition,[4]; at 11.0 µM,-11%
same,growth inhibition,[4]; at 33.0 µM,2%
same,growth inhibition,[4]; at 100.0 µM,95% (active)
same,growth inhibition,[5]; at 1.2 µM,3%
same,growth inhibition,[5]; at 3.7 µM,11%
same,growth inhibition,[5]; [17],3%
same,growth inhibition,[5]; at 11.0 µM,13%
same,growth inhibition,[5]; at 33.0 µM,41%
same,growth inhibition,[5]; [18],50%
same,growth inhibition,[5]; at 50.0 µM,80.8% (active)
same,growth inhibition,[5]; at 100.0 µM,94% (active)
same,growth inhibition,[6]; at 1.2 µM,-7%
same,growth inhibition,[6]; at 3.7 µM,-6%
same,growth inhibition,[6]; [17],-5%
same,growth inhibition,[6]; at 11.0 µM,-6%
same,growth inhibition,[6]; at 33.0 µM,2%
same,growth inhibition,[6]; [18],19%
same,growth inhibition,[6]; at 50.0 µM,-8.75%
same,growth inhibition,[6]; at 100.0 µM,93% (active)
same,growth inhibition,[7]; at 1.2 µM,-2%
same,growth inhibition,[7]; at 3.7 µM,3%
same,growth inhibition,[7]; at 11.0 µM,4%
same,growth inhibition,[7]; at 33.0 µM,35%
same,growth inhibition,[7]; at 100.0 µM,97% (active)
same,growth inhibition,[8]; [17],1%
same,growth inhibition,[8]; [18],61%
same,growth inhibition,[8]; at 50.0 µM,90.7% (active)
same,growth inhibition,[9]; at 1.2 µM,-5%
same,growth inhibition,[9]; at 3.7 µM,-10%
same,growth inhibition,[9]; at 11.0 µM,-12%
same,growth inhibition,[9]; at 33.0 µM,-12%
same,growth inhibition,[9]; at 100.0 µM,56%
same,growth inhibition,[10]; [17],-14%
same,growth inhibition,[10]; [18],-15%
same,growth inhibition,[10]; at 50.0 µM,4.85%
same,growth inhibition,[11]; at 1.2 µM,-4%
same,growth inhibition,[11]; at 3.7 µM,-8%
same,growth inhibition,[11]; [17],-5%
same,growth inhibition,[11]; at 11.0 µM,-1%
same,growth inhibition,[11]; at 33.0 µM,23%
same,growth inhibition,[11]; [18],47%
same,growth inhibition,[11]; at 50.0 µM,83.3% (active)
same,growth inhibition,[11]; at 100.0 µM,88% (active)
same,growth inhibition,[12]; at 1.2 µM,-3%
same,growth inhibition,[12]; at 3.7 µM,-4%
same,growth inhibition,[12]; at 11.0 µM,-6%
same,growth inhibition,[12]; at 33.0 µM,18%
same,growth inhibition,[12]; at 100.0 µM,94% (active)
same,growth inhibition,[13]; at 1.2 µM,1%
same,growth inhibition,[13]; at 3.7 µM,4%
same,growth inhibition,[13]; at 11.0 µM,0%
same,growth inhibition,[13]; at 33.0 µM,28%
same,growth inhibition,[13]; at 100.0 µM,95% (active)
same,growth inhibition,[14]; at 1.2 µM,-2%
same,growth inhibition,[14]; at 3.7 µM,-1%
same,growth inhibition,[14]; at 11.0 µM,-2%
same,growth inhibition,[14]; at 33.0 µM,19%
same,growth inhibition,[14]; at 100.0 µM,94% (active)
same,growth inhibition,[15]; [17],-6%
same,growth inhibition,[15]; [18],69%
same,growth inhibition,[15]; at 50.0 µM,90.9% (active)
same,growth inhibition,[16]; at 1.2 µM,-3%
same,growth inhibition,[16]; at 3.7 µM,12%
same,growth inhibition,[16]; at 11.0 µM,8%
same,growth inhibition,[16]; at 33.0 µM,24%
same,growth inhibition,[16]; at 100.0 µM,81% (active)
CC(=O)OCC(=O)C1(O)CCC2C3CCC4CCCCC4(C)C3CCC21C (stereo unspecified),growth inhibition,[1]; at 1.2 µM,-52%
same,growth inhibition,[1]; at 3.7 µM,-27%
same,growth inhibition,[1]; at 11.0 µM,21%
same,growth inhibition,[1]; at 33.0 µM,55%
same,growth inhibition,[1]; at 100.0 µM,83% (active)
same,growth inhibition,[2]; at 1.2 µM,-20%
same,growth inhibition,[2]; at 3.7 µM,-14%
same,growth inhibition,[2]; at 11.0 µM,7%
same,growth inhibition,[2]; at 33.0 µM,50%
same,growth inhibition,[2]; at 100.0 µM,77% (active)
same,growth inhibition,[3]; at 1.2 µM,-9%
same,growth inhibition,[3]; at 3.7 µM,-16%
same,growth inhibition,[3]; at 11.0 µM,-40%
same,growth inhibition,[3]; at 33.0 µM,-22%
same,growth inhibition,[3]; at 100.0 µM,-25%
same,growth inhibition,[4]; at 1.2 µM,3%
same,growth inhibition,[4]; at 3.7 µM,3%
same,growth inhibition,[4]; at 11.0 µM,34%
same,growth inhibition,[4]; at 33.0 µM,57%
same,growth inhibition,[4]; at 100.0 µM,88% (active)
same,growth inhibition,[5]; at 1.2 µM,13%
same,growth inhibition,[5]; at 3.7 µM,-25%
same,growth inhibition,[5]; [17],59%
same,growth inhibition,[5]; at 11.0 µM,13%
same,growth inhibition,[5]; at 33.0 µM,53%
same,growth inhibition,[5]; [18],78% (active)
same,growth inhibition,[5]; at 50.0 µM,83.2% (active)
same,growth inhibition,[5]; at 100.0 µM,87% (active)
same,growth inhibition,[6]; at 1.2 µM,-3%
same,growth inhibition,[6]; at 3.7 µM,-10%
same,growth inhibition,[6]; [17],64%
same,growth inhibition,[6]; at 11.0 µM,14%
same,growth inhibition,[6]; at 33.0 µM,41%
same,growth inhibition,[6]; [18],84% (active)
same,growth inhibition,[6]; at 50.0 µM,61.5%
same,growth inhibition,[6]; at 100.0 µM,81% (active)
same,growth inhibition,[7]; at 1.2 µM,-31%
same,growth inhibition,[7]; at 3.7 µM,-17%
same,growth inhibition,[7]; at 11.0 µM,8%
same,growth inhibition,[7]; at 33.0 µM,60%
same,growth inhibition,[7]; at 100.0 µM,86% (active)
same,growth inhibition,[8]; [17],-11%
same,growth inhibition,[8]; [18],60%
same,growth inhibition,[8]; at 50.0 µM,70.5% (active)
same,growth inhibition,[9]; at 1.2 µM,10%
same,growth inhibition,[9]; at 3.7 µM,23%
same,growth inhibition,[9]; at 11.0 µM,34%
same,growth inhibition,[9]; at 33.0 µM,60%
same,growth inhibition,[9]; at 100.0 µM,82% (active)
same,growth inhibition,[10]; [17],35%
same,growth inhibition,[10]; [18],75% (active)
same,growth inhibition,[10]; at 50.0 µM,76% (active)
same,growth inhibition,[11]; at 1.2 µM,-24%
same,growth inhibition,[11]; at 3.7 µM,-13%
same,growth inhibition,[11]; [17],56%
same,growth inhibition,[11]; at 11.0 µM,26%
same,growth inhibition,[11]; at 33.0 µM,46%
same,growth inhibition,[11]; [18],74% (active)
same,growth inhibition,[11]; at 50.0 µM,76% (active)
same,growth inhibition,[11]; at 100.0 µM,82% (active)
same,growth inhibition,[12]; at 1.2 µM,-50%
same,growth inhibition,[12]; at 3.7 µM,-54%
same,growth inhibition,[12]; at 11.0 µM,-17%
same,growth inhibition,[12]; at 33.0 µM,27%
same,growth inhibition,[12]; at 100.0 µM,74% (active)
same,growth inhibition,[13]; at 1.2 µM,-2%
same,growth inhibition,[13]; at 3.7 µM,-8%
same,growth inhibition,[13]; at 11.0 µM,7%
same,growth inhibition,[13]; at 33.0 µM,37%
same,growth inhibition,[13]; at 100.0 µM,79% (active)
same,growth inhibition,[14]; at 1.2 µM,-16%
same,growth inhibition,[14]; at 3.7 µM,-16%
same,growth inhibition,[14]; at 11.0 µM,14%
same,growth inhibition,[14]; at 33.0 µM,38%
same,growth inhibition,[14]; at 100.0 µM,79% (active)
same,growth inhibition,[15]; [17],47%
same,growth inhibition,[15]; [18],80% (active)
same,growth inhibition,[15]; at 50.0 µM,70.8% (active)
same,growth inhibition,[16]; at 1.2 µM,10%
same,growth inhibition,[16]; at 3.7 µM,24%
same,growth inhibition,[16]; at 11.0 µM,32%
same,growth inhibition,[16]; at 33.0 µM,67%
same,growth inhibition,[16]; at 100.0 µM,92% (active)
